# Experimental data reported in publication PMC4336329 (PLoS ONE, 2015).
# About 14,000 (4.5%) of roughly 310,000 compounds showed an effect of 50% or more. Effects have a minus sign here. The entries come from a sample that favours strong results as a whole.
# Target: human ether-à-go-go-related gene (hERG) potassium channel (human, UniProt Q12809)
# Assay: primary screen, population patch clamp on CHO cells stably expressing hERG; higher = less effect of the substance
# 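Further: peak tail current of the secondary pulse compared with the same well before compound.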
# Sequence of human ether-à-go-go-related gene (hERG) potassium channel (Q12809 whole entry, looked up): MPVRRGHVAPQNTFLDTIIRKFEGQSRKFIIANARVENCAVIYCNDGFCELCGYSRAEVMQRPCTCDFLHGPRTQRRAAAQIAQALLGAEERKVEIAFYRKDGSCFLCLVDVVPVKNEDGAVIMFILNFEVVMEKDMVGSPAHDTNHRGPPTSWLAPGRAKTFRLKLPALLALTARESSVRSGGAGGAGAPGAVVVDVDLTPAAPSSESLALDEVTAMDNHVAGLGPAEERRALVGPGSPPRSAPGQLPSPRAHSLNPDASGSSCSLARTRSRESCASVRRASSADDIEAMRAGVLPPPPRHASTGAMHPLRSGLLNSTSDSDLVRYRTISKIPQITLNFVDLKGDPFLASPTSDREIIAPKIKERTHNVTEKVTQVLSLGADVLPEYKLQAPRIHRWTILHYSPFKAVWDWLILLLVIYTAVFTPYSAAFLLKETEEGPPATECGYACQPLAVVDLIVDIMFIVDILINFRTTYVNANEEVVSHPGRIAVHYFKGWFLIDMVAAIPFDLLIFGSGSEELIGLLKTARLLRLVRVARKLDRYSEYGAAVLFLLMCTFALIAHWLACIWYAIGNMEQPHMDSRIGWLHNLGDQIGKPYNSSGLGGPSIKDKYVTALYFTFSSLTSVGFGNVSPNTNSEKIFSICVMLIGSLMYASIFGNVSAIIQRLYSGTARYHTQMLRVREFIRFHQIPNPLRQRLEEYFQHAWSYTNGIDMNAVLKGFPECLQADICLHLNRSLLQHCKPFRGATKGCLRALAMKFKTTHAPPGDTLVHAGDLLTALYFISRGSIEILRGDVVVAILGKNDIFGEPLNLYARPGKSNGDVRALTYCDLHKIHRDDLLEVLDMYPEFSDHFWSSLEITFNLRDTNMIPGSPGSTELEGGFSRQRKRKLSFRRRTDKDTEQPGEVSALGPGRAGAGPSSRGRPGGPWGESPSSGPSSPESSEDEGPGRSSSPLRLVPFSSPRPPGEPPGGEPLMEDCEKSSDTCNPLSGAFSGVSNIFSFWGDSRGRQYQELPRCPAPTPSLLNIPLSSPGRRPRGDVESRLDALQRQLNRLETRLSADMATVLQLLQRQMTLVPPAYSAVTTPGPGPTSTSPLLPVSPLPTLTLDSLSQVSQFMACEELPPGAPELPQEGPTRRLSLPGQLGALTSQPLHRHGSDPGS
row,SMILES,"hERG current change (%, negative = inhibition) at 10uM [%]"
1,CCN(CC)CCOC(=O)c1ccc(NC(=S)NC(=O)/C=C/c2ccco2)cc1,-0.561
2,CC(C)(C)NCc1cc(Cl)ccc1OCc1ccccc1F.Cl,-43.3
3,Cc1ccc2cccc(Oc3ccc([N+](=O)[O-])cc3[N+](=O)[O-])c2n1,-7.96
4,Cc1ccc(NC(=O)COC(=O)CNC(=O)c2cccc([N+](=O)[O-])c2)cc1S(=O)(=O)N1CCCCCC1,-49.1
5,CCn1nnc(-c2ccccc2NC(=O)C(F)(F)F)n1,-9.9
6,CC(C)(C)c1ccc(COC(=O)CNC(=O)CNC(=O)Cc2ccccc2)cc1,-6.93
7,N#CCc1c(C#N)c(N)nc(N2CCN(S(=O)(=O)c3ccccc3F)CC2)c1C#N,-9.75
8,COc1ccc(-c2ccc(NS(=O)(=O)c3cc([N+](=O)[O-])c(C)c([N+](=O)[O-])c3)cc2)nn1,-11.3
9,O=C(/C=C/c1cccc([N+](=O)[O-])c1)NCc1cccnc1,-14
10,CN(Cc1ccccc1)S(=O)(=O)c1ccc(Cl)c(C(=O)NCc2ccncc2)c1,-55.8
11,Cc1c(CNC(=O)C2CC2)c(-n2cccc2)n(Cc2ccccc2)c1C,27.1
12,COc1ccccc1Nc1nnc(SCc2cc(=O)n3ccsc3n2)s1,-8.42
13,CCc1nc(N2CCN(C(C)=O)CC2)c2c3c(sc2n1)CCCC3,-20.1
14,CN(CC(=O)Nc1ccc(S(=O)(=O)N2CCCC2)cc1)Cc1ccc(Cl)cc1Cl,10.8
15,COC(=O)C1CCN(CCCOc2ccc(CN3CCN(c4ccc([N+](=O)[O-])cc4)CC3)cc2)CC1,-74.3
16,COCC(C)NC(=O)c1noc2c1CCc1cc(OC)ccc1-2 (stereo not drawn),-25.9
17,O=C(NCc1cccs1)c1cc(-c2ccccc2)nn1CC1CC(c2cccc([N+](=O)[O-])c2)=NO1 (stereo not drawn),-66.9
18,COc1ccc(OCC(O)CNC(=O)Nc2cc(C)cc(C)c2)cc1 (stereo not drawn),0.613
19,O=C(NCCCN1CCN(c2cccc(Cl)c2)CC1)C1(S(=O)(=O)c2ccc(Cl)cc2)CC1,-71
20,c1c(C2CCCCC2)n[nH]c1CN1CCCCC1,-53.9
21,COc1ccc(N(C(=O)c2ccco2)S(=O)(=O)c2cc(OC)ccc2OC)cc1,-19.3
22,CCOC(=O)Nc1nc(-c2ccc(Cl)cc2Cl)cs1,11.7
23,O=C1NC2(CCCCC2)C(=O)N1/N=C/c1ccc(O)cc1O,-16.7

row,SMILES,"hERG current change (%, negative = inhibition) at 10uM [%]"
1,COc1ccc(CNC(=O)C2CCN(C(=O)Cc3ccccc3)CC2)cc1,-13.5
2,COc1ccc(CNc2ccc3c(c2)nc(C)n3C)cc1,-31.9
3,OC1(c2ccc(Cl)cc2)CCN(Cc2cn[nH]c2-c2ccc(F)cc2)CC1,-68.7
4,Cc1cc(C)c(S(=O)(=O)NCc2cn3ccccc3n2)c(C)c1,4.96
5,Cc1ccc(/C(O)=C2/C(=O)C(=O)N(CCN3CCOCC3)C2c2cccs2)cc1 (stereo not drawn),8.67
6,CC(C)C[NH+]=c1cc(-c2ccccc2)oc2ccc(Cl)cc12.F[B-](F)(F)F,-87.4
7,CCN(CC(=O)NCc1ccc(F)cc1)S(=O)(=O)c1ccc(C)cc1,-43.6
8,COc1cccc(OCCNS(=O)(=O)c2cccc([N+](=O)[O-])c2)c1,-8.19
9,CCOC(=O)C1=NN(c2cccc(Cl)c2)C2=NC(C)=C(C(=O)OC)C(c3cccs3)N12 (stereo not drawn),6.72
10,Cc1onc(-c2c(Cl)cccc2Cl)c1C(=O)n1nnc2ccccc21,-3.48
11,CCn1c(CNC(=O)c2ccco2)nnc1SCC(=O)Nc1ccc(Br)cc1F,-54.8
12,CC(/C=N\NC(=O)CN1CCN(S(=O)(=O)c2ccc(C)cc2)CC1)=C\c1ccccc1,-68.1
13,CN(C)CCCN=Cc1c(O)n(Cc2ccc3c(c2)OCO3)c(=O)c2ccccc12,-49.1
14,CN(CCc1ccccn1)C(=S)Nc1ccc(Cl)c(Cl)c1,-3.59
15,O=C1NCC(O)=C1C=NC12CC3CC(CC(C3)C1)C2 [4246017],12.6
16,NC(=O)[C@@H]1CCCN1Cc1nc(Cc2ccccc2Cl)no1,14.5
17,O=C(Nc1ccc(Cl)c(C(F)(F)F)c1)C(=O)N1CCCCC1,-1.61
18,COc1ccc(-c2oc3ccc(N4CCOCC4)cc3c2C#CC2(O)CCCCC2)cc1,17.3
19,Cc1ccc(N=Nc2c(O)[nH]c(=O)[nH]c2=O)c([N+](=O)[O-])c1,-5.68
20,COc1ccc(N(CC(=O)N2CCN(Cc3ccc4c(c3)OCO4)CC2)S(=O)(=O)c2ccc(F)cc2)cc1,-84.6
21,COCCn1c(CN(Cc2ccccc2)Cc2ccccc2)nc2c1c(=O)n(C)c(=O)n2C,-62.8
22,COc1ccccc1C(=O)Nc1cccc(NC(=O)c2ccccc2OC)n1,8.14
